From PubChem BioAssay
Hits are enriched below; roughly 0.59% of the tested compounds scored in any of these assays.
Mtb hypoxia inh: inhibitors of hypoxia-regulated fluorescent reporter in Mycobacterium tuberculosis. fluorescence inhibition, % (concentration not given with the values). M. tuberculosis hypoxia-regulated fluorescent reporter, fluorescence. hit rate 0.1% among 300,000. AID 1159583; in the data active = fluorescence inhibition mostly above about 23%, no sharp cut-off; inactive = mostly below about 17%
VHR inh abs: blocks human VHR1 dual specificity phosphatase. recombinant VHR phosphatase, pNPP absorbance. inhibition, % at 13.3 µM. P51452. AID 1654. hit rate 0.52% among 290,000; in the data active = inhibition above about 50%
Target sequence (P51452 whole entry, looked up): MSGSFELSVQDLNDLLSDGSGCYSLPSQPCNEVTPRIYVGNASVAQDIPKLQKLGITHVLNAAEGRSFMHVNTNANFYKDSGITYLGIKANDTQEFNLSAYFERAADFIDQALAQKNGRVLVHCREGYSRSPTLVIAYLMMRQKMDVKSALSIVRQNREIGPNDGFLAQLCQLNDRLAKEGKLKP
Mtb bLac sens: beta-lactam sensitization of Mtb H37Rv | M. tuberculosis H37Rv growth with meropenem, percent inhibition | hit rate 0.27% among 330,000 | inhibition, % at 25 µM | AID 434955; call rule not given here;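 note: growth measured after seven days incubation then overnight dye step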
Rv3671c protease: inhibits the M. tuberculosis serine protease Rv3671c; P9WHR9; inhibition, % at 5.96 µM; hit rate 0.048% among 320,000; AID 2606; in the data active = inhibition above about 38%;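 note: extracellular domain of Rv3671c used as enzyme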
Target sequence (P9WHR9 whole entry, looked up, the tested form may be a part): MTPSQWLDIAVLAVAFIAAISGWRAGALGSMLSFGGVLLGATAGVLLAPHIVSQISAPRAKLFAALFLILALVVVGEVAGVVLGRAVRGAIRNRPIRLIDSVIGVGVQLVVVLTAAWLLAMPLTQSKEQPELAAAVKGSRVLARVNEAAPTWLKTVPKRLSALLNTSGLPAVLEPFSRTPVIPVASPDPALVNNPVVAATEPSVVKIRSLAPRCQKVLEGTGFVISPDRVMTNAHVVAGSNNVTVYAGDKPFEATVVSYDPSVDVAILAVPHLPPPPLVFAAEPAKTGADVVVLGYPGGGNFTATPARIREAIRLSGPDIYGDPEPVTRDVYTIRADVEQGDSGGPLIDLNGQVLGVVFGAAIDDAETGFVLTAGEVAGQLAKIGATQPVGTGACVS
UGM FP inh: inhibitors of M. tuberculosis UDP-galactopyranose mutase | P9WIQ1 | inhibition, % at 10 µM | hit rate 0.06% among 320,000 | purified UGM, fluorescence polarization probe displacement; in the data active = inhibition above about 10%, passing the limit was not always enough
A number is an active result; . = inactive; / = no result given.

SMILES	Mtb hypoxia inh	VHR inh abs	Mtb bLac sens	Rv3671c protease	UGM FP inh
Cc1c(C(=O)N2CCCC2)oc2c1-c1nn(CC(=O)NCCCN3CCCCC3)cc1CC2	.	.	.	.	.
CCCC(C)NC(=O)c1sc2nc3n(c(=O)c2c1C)CCC3 (stereo unspecified)	.	53.7	.	.	.
C=C(C)C1CC=C(C)/C(=N/NC(=O)CCC(=O)Nc2ccccc2Cl)C1 (stereo unspecified)	/	55	.	.	.
O=C(NC(Cc1ccccc1)C(=O)O)OCc1ccccc1 (stereo unspecified)	.	.	.	.	.
COc1ccc(N2C(=O)c3cccc4c(N(C)CCO)ccc(c34)C2=O)cc1	.	.	.	/	20.9
COc1ccccc1-c1coc2cc(OCC(=O)OCc3ccccc3)ccc2c1=O	.	.	.	.	.
Cc1c(C(=O)O)oc2c(F)cccc12	.	.	.	.	.
COc1cc(C(=O)Nc2cc(S(=O)(=O)N3CCOCC3)ccc2N2CCOCC2)cc(OC)c1C	.	/	/	/	/
Cc1ccc2c(c1)C1C=CCC1C(C(=O)O)N2 (stereo unspecified)	/	.	.	.	.
Oc1[nH]c2ccc(Br)cc2c1N=Nc1ccc(F)cc1	.	.	.	.	18
COc1ccc(-c2cc(-c3ccc(F)cc3)nc(N3CCN(C)CC3)n2)cc1	.	/	.	.	.
COc1cccc(CNCC(O)COc2ccc(C(=O)c3ccccc3)cc2)c1 (stereo unspecified)	.	52	.	.	.
CC(C)c1ccc(NC(=O)CCNC(=O)N2CC(=O)Nc3ccccc32)cc1	.	51	.	.	.
COc1ccc(N=CC2=C(Nc3ccc(OC)cc3)c3c(C)nn(-c4ccccn4)c3CC2)cc1	/	/	.	.	14
Cc1cc(=O)oc2cc(OCC(=O)OCC(=O)Nc3ccc(C(N)=O)cc3)ccc12	.	.	.	.	.
CCN(CC)c1ccc2cc(-c3nc4ccccc4[nH]3)c(=O)oc2c1	.	.	.	.	31
O=C(NCCc1ccccc1)c1ccc2c(=O)[nH]c3c(C(=O)NCC4CCCO4)sc(=S)n3c2c1 (stereo unspecified)	/	.	.	.	.
COc1ccc(-c2cc(C#N)nc(N3CCN(c4ccccc4)CC3)n2)cc1	.	53	.	.	.
Cc1ccc(S(=O)(=O)N2CCc3ccccc3C2)cc1	.	52	.	.	.
CS(=O)(=O)N1CCN(c2ccc([N+](=O)[O-])c(NCc3ccc(Cl)cc3)c2)CC1	.	90	.	.	.
CC(=O)c1cccc(OCc2cc(C(=O)N(C)C(C)c3ccccn3)no2)c1 (stereo unspecified)	.	.	.	.	.
COc1ccc(CNC(=O)Nc2cc(C)cc(C)c2)cc1	.	.	.	.	.
Cn1c(=O)c2c(nc3n2CC(CO)O3)n(C)c1=O (stereo unspecified)	.	58.7	.	.	.
Cn1c(-c2ccccc2)cnc1SCC(=O)NCc1ccco1	.	.	.	.	.
Cc1ccc(N2C(=O)C3C4C=CC(CC4)C3C2=O)c([N+](=O)[O-])c1 (stereo unspecified)	.	55	.	.	.
SMILES	Mtb hypoxia inh	VHR inh abs	Mtb bLac sens	Rv3671c protease	UGM FP inh
COc1ccccc1NC(=O)CN1CCN(C2c3ccccc3-c3ccccc32)CC1	/	51	.	.	.
O=Cc1coc2ccc3ccccc3c2c1=O	.	56	.	.	.
CCn1c(SCC(=O)N2c3ccccc3CCc3ccccc32)nnc1-c1ccc(OC)cc1	.	55.4	.	.	.
COc1cc(/C=C/c2nc3ccccc3c(=O)[nH]2)cc(Cl)c1O	.	57.5	.	.	.
Nc1c(Cl)c(Cl)nc(C(=O)NN=Cc2cccnc2)c1Cl	.	/	/	/	/
C=CCn1c(NCc2cc(C)ccc2O)nc2ccccc21	.	50	.	.	.
Cc1ccc(NC(=O)C(C)N=C2NS(=O)(=O)c3ccccc32)cc1 (stereo unspecified)	.	.	.	.	.
CCOc1cc(/C=C(\C#N)C(=O)Nc2cccc(C(=O)O)c2)ccc1OCc1ccc(Br)cc1	.	53	.	.	.
Cc1oc(-c2cc(F)cc(F)c2)nc1CN1CCSCC1	.	.	.	.	.
CC(C)[C@H](NC(=O)N1CC(=O)Nc2ccccc21)C(=O)Nc1nccs1	.	.	.	.	.
CCn1nc(C)c(CN2CCC(Oc3ccc(C(=O)N4CCCC4)cc3)CC2)c1C	.	56.8	.	.	.
C=CCN1C(=O)/C(=C2/Sc3ccccc3N2CCCS(=O)(=O)O)SC1=S	/	50.5	.	.	.
COCCCNC1=C(Cl)C(=O)c2ccccc2C1=O	.	.	.	.	.
O=C(CNC(=O)c1ccc(Br)o1)NNC(=O)c1ccc(Br)cc1	.	/	.	.	.
O=C(NCc1ccccc1)c1cc(-c2ccncc2)nc2ccccc12	.	52.6	.	.	.
Cn1c(N/N=C2\CCCc3ccccc32)nc2c1c(=O)n(Cc1ccc(F)cc1)c(=O)n2C	/	60	/	/	/
CCc1ccc(O)c(N=Cc2ccccc2O)c1	.	.	.	.	.
CN(c1cccc(Cl)c1)S(=O)(=O)c1cccc(C(=O)Nc2nc3ccccc3[nH]2)c1	.	51.3	.	.	.
COc1ccc(C=Cc2c(-c3cccc(C)c3)oc3ccc(N4CCOCC4)cc23)cc1	.	/	/	/	/
Cc1cc(C)cc(N=C2NC(=O)CS2)c1	.	58.7	.	.	.
Cc1ccccc1C=Nc1ccccc1C(N)=O	/	.	.	.	.
CC(=O)Nc1ccc(NC(=O)CSC2=NS(=O)(=O)c3cc(F)ccc3N2)cc1	.	/	.	.	/
COc1cc(Cl)cc(/C=C/c2ccc3ccccc3n2)c1OC(C)=O	/	.	.	.	.
Cc1cc(C)cc(NC(=O)c2cc(C)nc3ccccc23)c1	.	59	.	.	.
CCCN1CCC(=O)N(C(COc2ccccc2)c2ccccc2)CC1 (stereo unspecified)	.	/	/	/	/
SMILES	Mtb hypoxia inh	VHR inh abs	Mtb bLac sens	Rv3671c protease	UGM FP inh
CN1c2ccccc2Sc2cc(N)ccc21	/	55.0	.	.	.
O=C1NN(c2ccc(Br)cc2)C(=O)/C1=C\c1ccc(O)cc1O	/	.	.	.	.
O=C1CC(Cc2ccccc2)C(=O)N1CCc1ccc2c(c1)OCO2 (stereo unspecified)	.	.	.	.	.
COc1ccc(CC(NC(C)=O)C(=O)NC2CCN(C(=O)c3cccc(Cl)c3)CC2)cc1OC (stereo unspecified)	.	53	/	/	/
CC(Sc1ccc(S(=O)(=O)N2CCOCC2)cn1)c1ccccc1Cl (stereo unspecified)	.	/	.	.	.
COc1ccc(NC(=O)C(C)N=C2NS(=O)(=O)c3ccccc32)cc1S(N)(=O)=O (stereo unspecified)	26	/	.	.	.
Cc1ccc(S(=O)(=O)Nc2c(C)n(C)n(-c3ccccc3)c2=O)cc1C(=O)OC(C)C(=O)c1ccccc1 (stereo unspecified)	21	/	/	/	/
CC1CCCN(S(=O)(=O)c2ccc(S(=O)(=O)N3CCCC3)cc2)C1 (stereo unspecified)	.	.	.	.	.
O=C1CN(C(=O)c2ccc(F)c(S(=O)(=O)N3CCOCC3)c2)c2ccccc2N1	.	.	.	.	.
O=C(CSc1nnc(-c2ccccn2)o1)Nc1ccc(F)cc1	.	.	.	.	.
COc1cccc(/C=N/Nc2nc3ccccc3n3cnnc23)c1O	/	.	.	.	.
NC(=O)c1sc2nc3c(c(-c4ccco4)c2c1N)CCCC3	.	.	.	.	.
CCc1ccccc1NC(=O)CCCSc1nc2ccccc2s1	.	.	.	.	.
CN(C(=O)CSc1nnc(N)s1)C1CCCCC1	.	.	.	.	.
CCOC(=O)CSc1nnc2n(Cc3ccccc3)c(=O)c3c4c(sc3n12)CCC4	/	52	/	/	/
O=c1oc2ccc3ccccc3c2cc1-c1nnc(-c2ccccc2)o1	/	.	.	.	.
